Source: PubChem (National Center for Advancing Translational Sciences (NCATS))
Sampled rows, rich in hits. Any-hit rate of the full collection: about 4.6%.
TRHR ag – TRH receptor (human) agonism. actives 0.18% (n = 360,000). P34981. activation, % at 2 µM. TRHR cells, calcium flux fluo-8, FDSS agonist mode. AID 493084; also: 0% is about no effect
Target sequence (P34981 whole entry, looked up): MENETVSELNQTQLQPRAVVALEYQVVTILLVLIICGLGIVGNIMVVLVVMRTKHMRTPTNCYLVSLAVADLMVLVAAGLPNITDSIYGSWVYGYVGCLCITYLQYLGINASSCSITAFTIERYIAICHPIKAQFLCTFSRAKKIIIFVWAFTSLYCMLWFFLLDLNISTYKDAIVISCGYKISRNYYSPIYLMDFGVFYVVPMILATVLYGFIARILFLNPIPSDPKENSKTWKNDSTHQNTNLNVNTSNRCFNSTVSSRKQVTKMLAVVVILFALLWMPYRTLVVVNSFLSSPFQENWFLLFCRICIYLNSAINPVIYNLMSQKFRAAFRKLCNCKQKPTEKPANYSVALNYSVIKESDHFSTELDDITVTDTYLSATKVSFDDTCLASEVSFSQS
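Agonist-mode FDSS calcium read (Ex 480/Em 530, 1 s cycles) in 1536-well TRHR cells with fluo-8 dye, after 10-cycle baseline and 23 nL compound addition; TRH at EC20 (10 nM final) added afterwards for the enhancer phase.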
D1 agonist – activates the human D1 dopamine receptor | HEK293 T-REx D1 cells, calcium flux, agonist mode | activation, % at 2 µM | actives 1% (n = 360,000) | AID 504660; also: 0% is about no effect
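Agonism was scored from calcium flux recorded over 180 s (1 read/s) after pintool compound addition, following a 10-cycle baseline. Cells were inducible force-coupled HEK293 TREx D1, plated overnight at 30 C and loaded with no-wash calcium dye.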
D1 potentiator – human D1 dopamine receptor positive modulation; potentiation, % at 10 µM; P21728; actives 0.036% (n = 360,000); AID 504651; HEK293 TREx D1 cells, calcium flux, dopamine EC20 potentiation; in the data active = potentiation above about 30%; also: 0% is about no effect
TRHR enhancer – TRH receptor (human) allosteric enhancement | P34981 | TRHR cells, fluo-8 calcium fluorescence, EC20 TRH enhancement | enhancement, % at 2 µM | actives 0.66% (n = 360,000); in the data active = enhancement above about 30%; also: 0% is about no effect
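TRHR-expressing cells loaded with fluo-8 calcium dye were read kinetically (ex 480/em 530) during compound addition, then stimulated with an EC20 of TRH (10 nM final). Enhancement of the Gq-mediated intracellular calcium response was scored.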
D1 antag – blocks dopamine activation of the human D1 receptor; P21728; HEK293 TREx D1 cells, calcium flux, dopamine EC80; stronger effect = lower value; activity change, negative = inhibition, % at 10 µM; actives 3.2% (n = 360,000); AID 504652; in the data active = activity change below about -30%; also: % is scaled to controls: 0 for no effect and ±100 for the full control effect
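After overnight tetracycline induction at 30 C, force-coupled D1 HEK293 cells took up a no-wash calcium dye at room temperature. Compounds were added and monitored 180 s, and the response to EC80 dopamine was then recorded.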
Starred values were filed as active, the others as inactive; ! = not confirmed by another sample. Rule as the data show it, unless noted: active = activation above about 30%; inactive = the rest.

SMILES | TRHR ag | D1 agonist | D1 potentiator | TRHR enhancer | D1 antag
CCOC(=O)C1=C(N)Oc2cc(C)[nH]c(=O)c2C1c1ccncc1 (stereo not given) | 0 | 4 | -4 | -5 | 9
O=C(CNC(=O)c1ccc(Br)o1)NNC(=O)c1ccc(Br)cc1 | 0 | 1 | -2 | -13 | 5
CCOc1ccccc1CNC(=O)c1ccc(-c2nc(CSc3ccc(C)cc3)c(C)o2)cc1 | 1 | 14 | -2 | -1 | 6
CC(=O)N1CCN(S(=O)(=O)c2cccc(C(=O)Nc3cc(C(F)(F)F)ccc3N3CCOCC3)c2)CC1 | 1 | 0 | -10 | 8 | -31*
CN(CCc1ccccn1)C(=O)CCC1CCCN(C(=O)c2n[nH]c3c2CCCC3)C1 (stereo not given) | 0 | 3 | -4 | -11 | 3
CN(C(=O)CN1C(=O)NC(C)(c2cccc(Br)c2)C1=O)C1CCCCC1 (stereo not given) | 0 | 6 | -3 | -5 | -57*
S=C(NCC1CCCO1)Nc1cccc(Cl)c1 (stereo not given) | 0 | 0 | -4 | -2 | -25
CCOC(=O)c1cc(-c2ccccc2)n(CC(=O)O)c1C | -1 | 2 | 1 | 5 | -9
FC(F)(F)c1ccccc1NC(=S)N1CCCCCC1 | 0 | -1 | -2 | 0 | 6
O=C(CCC(=O)OCC(=O)c1ccccc1)Nc1cccc(Cl)c1 | -1 | 6 | -6 | 9 | -2
COc1cccc(OCc2ccc(Cl)cc2)c1C#N | 0 | 2 | -6 | 0 | -51*
CCCCN(CC)C(=O)c1ccc2c(c1)NC(=O)c1ccccc1S2 | -1 | 3 | 0 | -12 | -45*
CCOC(=O)CSc1nc(-c2ccccc2)nc2ccc(C)cc12 | 3 | 5 | -3 | -1 | -35*
COC(=O)c1cccc(NC2CC(=O)N(c3ccc(OC)c(OC)c3)C2=O)c1 (stereo not given) | 0 | 1 | 9 | 3 | -33*
O=C1CC(NNC(=O)c2ccc(Br)cc2)C(=O)N1 (stereo not given) | 1 | 3 | -4 | -5 | -19
Cc1ccc2c(c1)nnn2C1CCN(CC(=O)Nc2ccccc2N2CCOCC2)CC1 | -1 | 3 | -13 | 1 | -30*
O=C(O)Cn1cc(/C=N/NC(=O)c2cc3cc(Br)ccc3o2)c2ccccc21 | 0 | 1 | 4 | -5 | -33*
CCCCC(CC)CNC(=O)c1ncn[nH]1 (stereo not given) | 0 | 0 | -3 | -5 | 17
Cc1ccc(S(=O)(=O)NCC(=O)NCCc2c[nH]c3ccccc23)cc1C | -1 | 0 | -3 | 34* | -1
CCOC(=O)c1cccc(NC(=O)c2cc3ccccc3o2)c1 | 0 | 6 | 4 | -7 | -42*
CC(OC(=O)CN1C(=O)c2ccccc2C1=O)C(=O)NC1CCCCC1 (stereo not given) | 0 | 2 | 0 | 9 | 7
O=C(COc1ccc(Cl)cc1)NCCc1csc(-c2ccc(C(F)(F)F)cc2)n1 | 1 | 10 | -3 | 11 | -36*
O=C(NCCc1ccccc1)C(=O)NCC1OCCCN1S(=O)(=O)c1cc(F)ccc1F (stereo not given) | 1 | 2 | 1 | 0 | -15
CCCC(=O)OCCNc1cc(Sc2nccn2C)c2nonc2c1[N+](=O)[O-] | 0 | 3 | -9 | -11 | -32*
CCOC(=O)c1cc(-c2ccccc2)n(CCCC(=O)Nc2ccc(C)c(C)c2)c1C | 1 | 6 | -9 | 0 | -48*
SMILES | TRHR ag | D1 agonist | D1 potentiator | TRHR enhancer | D1 antag
Cc1[nH]ncc1-c1ccccc1Cl | 0 | 1 | -4 | 2 | -24
CCc1nn(CC(=O)NCCCN2CCN(C)CC2)c(=O)c2cc3occc3n12 | 1 | 2 | 0 | 4 | -37*!
CCOC(=O)C1(CCc2ccccc2)CCN(C(=O)CCn2cnnn2)CC1 | 0 | -1 | -1 | -1 | 2
CCOc1ccc(N2C(=O)/C(=C\c3ccc(OC)c(O)c3)S(=O)(=O)C2c2cccc([N+](=O)[O-])c2)cc1 (stereo not given) | -1 | 2 | -15 | -4 | -73*
O=C(NCCCN1CCC(Cc2ccccc2)CC1)C1CCN(S(=O)(=O)N2CCC3(CC2)OCCO3)CC1 | 0 | -2 | 5 | 0 | -7
CSc1nc2ccc(S(=O)(=O)Nc3c(C)n(C)n(-c4ccccc4)c3=O)cc2s1 | 0 | 0 | -7 | 2 | -91*
C=CCN1C(=O)C2(NNc3ccccc3O2)c2ccccc21 (stereo not given) | 8 | 45* | -1 | 8 | -22
Cc1ccc(CNC(=O)c2cc(NS(=O)(=O)c3ccc(C)cc3)ccn2)cc1 | 0 | -1 | 3 | 3 | -32*
NC(=O)c1c(NC(=O)C2CCCO2)sc2c1CCCC2 (stereo not given) | 1 | 0 | -6 | 10 | -15
COc1cc(C(=O)Nc2cccc(-n3cnnn3)c2)cc(OC)c1OC | 0 | 3 | -12 | -3 | -9
Cc1ccc2nc(NS(=O)(=O)c3ccc(Cl)cc3)c(Nc3ccc(C(=O)O)cc3)nc2c1 | 0 | 11 | -1 | 1 | -9
Cc1cc(C(=O)N/N=C/c2ccccn2)n[nH]1 | 0 | 1 | -6 | -1 | -48*
Cc1ccc(C)c(S(=O)(=O)NCc2ccc(C(=O)N3CCCCCC3)cc2)c1 | 0 | 13 | -10 | -11 | -32*
CN1CCN(C(=O)CCCN2C(=O)/C(=C/c3ccc(Cl)cc3)SC2=S)CC1 | 1 | 10 | -13 | 5 | -61*
C=CCn1c(C)cc(C(=O)CSc2nnc3c(Cl)cc(Cl)cn23)c1C | -1 | 0 | -7 | -1 | -25
CC(NC(=O)Nc1ccc([N+](=O)[O-])cc1)C(c1ccccc1)N1CCOCC1 (stereo not given) | -1 | 173* | -1 | 2 | 167
Cc1cc(Oc2ccc(OCC(N)=O)nn2)nc(Cl)n1 | 0 | -1 | -1 | -3 | -6
Cc1cc2cc(C#N)c(SCC(=O)Nc3nonc3C)nc2cc1C | 2 | 9 | -2 | 2 | -9
CCCc1nc2oc3ccccc3c(=O)c2c(=O)n1-c1ccc(C)cc1 | 12 | 37* | 1 | -3 | 6
Cc1ccc(/C=C2\Sc3ccccc3C2=O)s1 | 1 | 4 | -1 | -5 | -13
Cc1nn(CC(=O)NCc2ccc(Cl)cc2)c(=O)c2cc3sccc3n12 | 0 | -1 | 0 | -2 | -2
COc1ccc(-c2ccc(=O)n(Cc3ccccc3)n2)cc1 | 0 | 0 | -2 | -1 | -24
O=C(NC1CCCCC1)c1ccc2c(c1)N(Cc1cccc(Cl)c1)C(=O)c1ccccc1S2(=O)=O | 1 | 2 | -5 | 25 | -1
COc1cccc(OCCn2cc(/C=N/NC(=O)c3ccncc3)c3ccccc32)c1 | 0 | 3 | -3 | 14 | -14
O=C(NCc1ccccc1)C(c1ccccc1)N(Cc1ccc2c(c1)OCO2)C(=O)Cc1cccs1 (stereo not given) | -1 | 34* | -6 | 7 | -7
Cc1cc(C)cc(N2CCn3c2nc2c3c(=O)n(Cc3c(F)cccc3Cl)c(=O)n2C)c1 | 0 | 0 | 0 | 8 | -31*
COc1ccc(NC(=O)N2CCN(c3cccc(C(F)(F)F)c3)CC2)cc1OC | 0 | 14 | -10 | -5 | -6
O=C(Cn1c(-c2cccs2)cc2ccccc21)NCCCN1CCN(c2ccccc2F)CC1 | 0 | 1 | -5 | 1 | -62*
